The results in this text go back to PubChem BioAssay (EPA / NIEHS).

Records with an inconclusive call do not appear. Active and inactive are the calls of the source. The calls were made as follows, unless noted: active = hit-call score of the fitted dose curve at least 0.9, where 1 is the maximum; inactive = score below 0.9.

A short description of assay [1]: BSK_LPS_PGE2: BioMAP Diversity Plus: LPS Assay for Prostaglandin E2 (PGE2) Biomarker Activity (AID 2283082).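 As to AC50: secreted prostaglandin E2 measured by ELISA in LPS-stimulated co-culture.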 Particulars: primary human HUVEC with PBMC; actives raise or lower the signal. The method in brief:
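Compounds were added to the LPS co-culture of endothelium and PBMC, and PGE2 was measured by ELISA after 24 h. Responses in either direction were fitted with DMSO as baseline.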

Read-out in assay [2]: Macrophage colony-stimulating factor (MCSF), CSF1 (gene 1435)
The assay is described as follows: BSK_LPS_MCSF: BioMAP Diversity Plus: LPS Assay for Macrophage colony-stimulating factor (MCSF) Biomarker Activity (AID 2283083). Particulars: primary human HUVEC with PBMC; actives raise or lower the signal. The procedure, abridged: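 Bidirectional fitting against DMSO was applied to M-CSF levels read by ELISA at 24 h post-dose. The system pairs human umbilical vein endothelium with peripheral blood mononuclear cells; parallel SRB staining tracked cytotoxicity.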

Read-out in assay [3]: Tissue Factor, F3 (gene 2152)
The assay is described as follows: BSK_LPS_TissueFactor: BioMAP Diversity Plus: LPS Assay for Tissue Factor Biomarker Activity (AID 2283084). To be noted: primary human HUVEC with PBMC; actives raise or lower the signal. The method in brief: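 Compound was added to an endothelial cell/PBMC co-culture, and after 24 h tissue factor (CD142) was read by ELISA. Gain or loss of signal was fitted against a DMSO baseline, and parallel SRB staining (560 nm) tracked overt cytotoxicity.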

Read-out in assay [4]: Tumor necrosis factor (Homo sapiens) (UniProt P01375)
Description: BSK_LPS_TNFa: BioMAP Diversity Plus: LPS Assay for Tumour Necrosis Factor alpha (TNFa) Biomarker Activity (AID 2283085). Particulars: primary human HUVEC with PBMC; actives raise or lower the signal. The method in brief:
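Cells (umbilical vein endothelium plus peripheral blood mononuclear cells) were dosed with chemical, incubated 24 h, then TNFa was quantified by ELISA; values derive from bidirectional fitting with DMSO as baseline.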

Read-out in assay [5]: Vascular cell adhesion molecule 1 (VCAM1), VCAM1 (gene 7412)
The assay is described as follows: BSK_LPS_VCAM1: BioMAP Diversity Plus: LPS Assay for Vascular cell adhesion molecule 1 (VCAM1) Biomarker Activity (AID 2283086). Particulars: primary human HUVEC with PBMC; actives raise or lower the signal. The method in brief:
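Cells are dosed in an LPS-stimulated endothelial/mononuclear co-culture and, after 24 h, VCAM-1 is quantified by ELISA. Activity in either direction is fitted relative to the DMSO negative control.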

Read-out in assay [6]: CD38, CD38 (gene 952)
Description: BSK_SAg_CD38: BioMAP Diversity Plus: SAg Assay for CD38 Biomarker Activity (AID 2283087). Particulars: primary human HUVEC with PBMC; actives raise or lower the signal. The method in brief: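 CD38 quantified by ELISA (fluorescence) in a superantigen-activated endothelial cell–PBMC co-culture at 24 h post-dose. Activity fitted in both directions relative to DMSO; parallel SRB and Alamar Blue cytotoxicity read-outs.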

Read-out in assay [7]: CD40, CD40 (gene 958)
The assay is described as follows: BSK_SAg_CD40: BioMAP Diversity Plus: SAg Assay for CD40 Biomarker Activity (AID 2283088). To be noted: primary human HUVEC with PBMC; actives raise or lower the signal. The procedure, abridged: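 CD40 is measured by fluorescence ELISA in an endothelial/PBMC primary human co-culture at 24 h post-dose. Fitting is bidirectional, DMSO baseline. Parallel SRB staining (560 nm) flags cytotoxicity.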

Read-out in assay [8]: CD69, CD69 (gene 969)
The assay is described as follows: BSK_SAg_CD69: BioMAP Diversity Plus: SAg Assay for CD69 Biomarker Activity (AID 2283089).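 As to AC50: cell surface CD69 protein quantified by ELISA with fluorescence detection.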 Particulars: primary human HUVEC with PBMC; actives raise or lower the signal. The procedure, abridged: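 Primary human vascular co-culture (umbilical vein endothelium with peripheral blood mononuclear cells) exposed to test chemical for 24 h. CD69 levels quantified by fluorescence ELISA; DMSO served as negative control for bidirectional fitting.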

Read-out in assay [9]: Monocyte Chemoattractant Protein-1 (MCP1), CCL2 (gene 6347)
Description: BSK_SAg_MCP1: BioMAP Diversity Plus: SAg Assay for Monocyte Chemoattractant Protein-1 (MCP1) Biomarker Activity (AID 2283090). Particulars: primary human HUVEC with PBMC; actives raise or lower the signal. The procedure, abridged:
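Values derive from bidirectional fitting of ELISA-measured MCP1 against DMSO controls. Readings were taken 24 h after dosing human vascular endothelial cells co-cultured with peripheral blood mononuclear cells under superantigen stimulation.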

Read-out in assay [10]: E-selectin (Homo sapiens) (UniProt P16581)
Description: BSK_SAg_Eselectin: BioMAP Diversity Plus: SAg Assay for Eselectin Biomarker Activity (AID 2283091). Particulars: primary human HUVEC with PBMC; actives raise or lower the signal. The procedure, abridged:
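Cell-surface E-selectin is read by ELISA at 24 h in the SAg co-culture of HUVEC and PBMC. Curves are fitted in both directions relative to DMSO. Parallel SRB total-protein staining tracks overt toxicity.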

Read-out in assay [11]: Monokine induced gamma interferon (MIG), CXCL9 (gene 4283)
The assay is described as follows: BSK_SAg_MIG: BioMAP Diversity Plus: SAg Assay for Monokine induced gamma interferon (MIG) Biomarker Activity (AID 2283092). Particulars: primary human HUVEC with PBMC; actives raise or lower the signal. The method in brief:
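Endothelial cells and PBMC were co-cultured, exposed to test chemicals, and sampled 24 h later. MIG was measured by ELISA, and responses were fitted in both directions relative to DMSO.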

The nature of assay [12]: BSK_SAg_PBMCCytotoxicity: PBMC Cytotoxicity Assessment in the BioMAP Diversity Plus: SAg Assay (AID 2283093).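 Also: PBMC viability measured as Alamar Blue reduction fluorescence at 546/580 nm; fitted both ways against DMSO so a hit may be loss or gain of signal.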 Particulars: primary human HUVEC with PBMC. The procedure, abridged:
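Alamar Blue reduction (6 h, ex/em 546/580 nm) read after 90 h culture of PBMC pre-dosed 1 h then stimulated with SEB plus TSST-1, 20 ng/mL each. Gain or loss of signal fitted relative to DMSO.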

Read-out in assay [13]: Interleukin-8 (IL8), CXCL8 (gene 3576)
Description: BSK_SAg_IL8: BioMAP Diversity Plus: SAg Assay for Interleukin-8 (IL8) Biomarker Activity (AID 2283094). Particulars: primary human HUVEC with PBMC; actives raise or lower the signal. The procedure, abridged: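 Chemicals were dosed onto a human endothelial–PBMC co-culture, and IL-8 was quantified by ELISA after 24 h. Both increases and decreases were fitted relative to DMSO.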

Assay [14] in a line: BSK_SAg_Proliferation: Cell Proliferation Assessment in the BioMAP Diversity Plus: SAg Assay (AID 2283095).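 Also: relative cell number as total protein by SRB absorbance in sub-confluent culture.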 Particulars: primary human HUVEC with PBMC. The procedure, abridged:
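Absorbance of sulforhodamine B at 560 nm reports total protein in a human vascular endothelial/PBMC co-culture after 96 h chemical exposure. Gain or loss of signal is fitted in both directions against DMSO.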

Assay [15] is described as follows: BSK_SAg_SRB: Viability Assessment in the BioMAP Diversity Plus: SAg Assay (AID 2283096).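 Also: cells read one day after compound addition; hits may be either gain or loss of signal compared with DMSO.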 Particulars: primary human HUVEC with PBMC. The procedure, abridged:
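SRB absorbance at 560 nm served as the viability read-out. Cells (HUVEC plus peripheral blood mononuclear cells) were TCA-fixed and stained 24 h post-dosing; activity fitted in both directions against DMSO controls.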

The target of assay [16] is human CYP1A2, CYP1A2 (gene 1544) (UniProt P05177). Description: NVS_ADME_hCYP1A2: NovaScreen (NVS) CYP450-related Enzyme Activity (ADME) Assay for human CYP1A2 (AID 2283102; active = hit-call score of the fitted dose curve at least 0.9, where 1 is the maximum;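 as to AC50: fluorescence from turnover of a fluorogenic substrate by recombinant insect-cell CYP1A2; potency for inhibition since loss of fluorescence marks reduced CYP1A2 activity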). The procedure, abridged: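 Enzyme activity of insect-cell-expressed human CYP1A2 measured by fluorescence 0.5 h after compound addition, relative to acetonitrile. Compounds first tested in duplicate at 10 uM, actives followed up in concentration series.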
human CYP1A2, CYP1A2 (gene 1544), sequence (P05177 whole entry, looked up): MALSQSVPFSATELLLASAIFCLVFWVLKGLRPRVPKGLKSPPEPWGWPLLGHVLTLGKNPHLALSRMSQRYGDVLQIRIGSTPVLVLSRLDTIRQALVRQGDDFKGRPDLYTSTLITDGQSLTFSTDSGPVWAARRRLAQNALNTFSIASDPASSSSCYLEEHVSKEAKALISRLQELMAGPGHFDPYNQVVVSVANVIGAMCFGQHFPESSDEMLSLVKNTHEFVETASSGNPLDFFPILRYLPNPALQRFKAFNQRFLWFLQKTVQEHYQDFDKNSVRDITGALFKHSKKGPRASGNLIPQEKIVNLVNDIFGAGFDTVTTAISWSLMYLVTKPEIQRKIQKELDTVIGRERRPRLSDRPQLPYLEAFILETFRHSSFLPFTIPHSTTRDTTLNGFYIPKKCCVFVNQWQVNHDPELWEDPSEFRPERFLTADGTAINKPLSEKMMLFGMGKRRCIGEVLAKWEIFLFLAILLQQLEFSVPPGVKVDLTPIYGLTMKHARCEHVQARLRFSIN

The target of assay [17] is human CYP2A6, CYP2A6 (gene 1548) (UniProt P11509). Description: NVS_ADME_hCYP2A6: NovaScreen (NVS) CYP450-related Enzyme Activity (ADME) Assay for human CYP2A6 (AID 2283099; active = hit-call score of the fitted dose curve at least 0.9, where 1 is the maximum). The method in brief:
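Compounds screened at 10 uM (duplicate) and, if active, titrated to a 20 uM top concentration against insect-cell-expressed CYP2A6. Loss of fluorescent product signal after 0.5 h, relative to acetonitrile baseline, indicates inhibition.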

Assay [18] deals with human CYP1A1, CYP1A1 (gene 1543) (UniProt P04798). The assay is described as follows: NVS_ADME_hCYP1A1: NovaScreen (NVS) CYP450-related Enzyme Activity (ADME) Assay for human CYP1A1 (AID 2283100; active = hit-call score of the fitted dose curve at least 0.9, where 1 is the maximum). The method in brief:
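Chemicals were first tested in duplicate at 10 uM, and those passing a 30% inhibition threshold were rerun as concentration series topping at 20 uM. Fluorescence read-out of recombinant enzyme turnover after 1 h, relative to acetonitrile.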

Assay [19] deals with human CYP2B6, CYP2B6 (gene 1555) (UniProt P20813). The assay is described as follows: NVS_ADME_hCYP2B6: NovaScreen (NVS) CYP450-related Enzyme Activity (ADME) Assay for human CYP2B6 (AID 2283101; active = hit-call score of the fitted dose curve at least 0.9, where 1 is the maximum). The method in brief:
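Cell-free recombinant enzyme assay with a fluorogenic substrate; fluorescence intensity read 1 hour after dosing. Loss of signal relative to acetonitrile negative control indicates inhibition. Primary screen run in duplicate at 10 uM, actives then tested in concentration series.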

E-selectin (Homo sapiens), sequence (P16581 whole entry, looked up): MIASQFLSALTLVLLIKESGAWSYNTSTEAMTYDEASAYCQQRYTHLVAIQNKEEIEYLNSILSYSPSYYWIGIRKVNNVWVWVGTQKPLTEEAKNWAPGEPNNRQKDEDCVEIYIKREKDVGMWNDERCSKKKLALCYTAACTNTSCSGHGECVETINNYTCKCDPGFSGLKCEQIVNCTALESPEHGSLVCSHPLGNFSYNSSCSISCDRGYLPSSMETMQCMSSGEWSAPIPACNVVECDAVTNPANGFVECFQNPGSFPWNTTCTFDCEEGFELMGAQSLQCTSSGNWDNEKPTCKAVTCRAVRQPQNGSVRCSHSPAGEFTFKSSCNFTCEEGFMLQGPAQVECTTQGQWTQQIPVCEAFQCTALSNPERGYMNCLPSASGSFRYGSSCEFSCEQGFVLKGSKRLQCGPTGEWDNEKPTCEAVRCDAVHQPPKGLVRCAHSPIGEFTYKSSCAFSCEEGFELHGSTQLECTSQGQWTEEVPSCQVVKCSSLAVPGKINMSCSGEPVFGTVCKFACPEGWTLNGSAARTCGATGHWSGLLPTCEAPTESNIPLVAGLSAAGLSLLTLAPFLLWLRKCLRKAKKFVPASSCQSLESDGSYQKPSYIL
Tumor necrosis factor (Homo sapiens), sequence (P01375 whole entry, looked up): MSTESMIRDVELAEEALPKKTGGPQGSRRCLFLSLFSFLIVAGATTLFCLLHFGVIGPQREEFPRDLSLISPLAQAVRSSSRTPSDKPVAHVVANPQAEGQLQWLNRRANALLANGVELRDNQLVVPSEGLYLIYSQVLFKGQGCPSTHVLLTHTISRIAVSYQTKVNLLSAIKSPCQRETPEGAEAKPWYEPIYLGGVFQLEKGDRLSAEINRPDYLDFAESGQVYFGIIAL
human CYP1A1, CYP1A1 (gene 1543), sequence (P04798 whole entry, looked up): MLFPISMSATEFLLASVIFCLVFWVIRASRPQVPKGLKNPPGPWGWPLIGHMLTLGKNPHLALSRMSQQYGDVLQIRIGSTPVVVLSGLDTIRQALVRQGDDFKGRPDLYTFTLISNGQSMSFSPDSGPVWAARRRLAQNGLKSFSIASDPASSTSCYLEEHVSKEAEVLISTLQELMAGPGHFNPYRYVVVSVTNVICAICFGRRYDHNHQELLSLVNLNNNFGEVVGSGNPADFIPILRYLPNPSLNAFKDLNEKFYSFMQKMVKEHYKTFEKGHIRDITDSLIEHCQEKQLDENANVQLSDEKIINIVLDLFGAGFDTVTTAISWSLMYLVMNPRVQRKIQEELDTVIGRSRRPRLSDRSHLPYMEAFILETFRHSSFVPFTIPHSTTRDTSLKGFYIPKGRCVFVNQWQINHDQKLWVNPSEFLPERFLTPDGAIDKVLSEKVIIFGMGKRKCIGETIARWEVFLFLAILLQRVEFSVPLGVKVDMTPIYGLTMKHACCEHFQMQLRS
human CYP2B6, CYP2B6 (gene 1555), sequence (P20813 whole entry, looked up): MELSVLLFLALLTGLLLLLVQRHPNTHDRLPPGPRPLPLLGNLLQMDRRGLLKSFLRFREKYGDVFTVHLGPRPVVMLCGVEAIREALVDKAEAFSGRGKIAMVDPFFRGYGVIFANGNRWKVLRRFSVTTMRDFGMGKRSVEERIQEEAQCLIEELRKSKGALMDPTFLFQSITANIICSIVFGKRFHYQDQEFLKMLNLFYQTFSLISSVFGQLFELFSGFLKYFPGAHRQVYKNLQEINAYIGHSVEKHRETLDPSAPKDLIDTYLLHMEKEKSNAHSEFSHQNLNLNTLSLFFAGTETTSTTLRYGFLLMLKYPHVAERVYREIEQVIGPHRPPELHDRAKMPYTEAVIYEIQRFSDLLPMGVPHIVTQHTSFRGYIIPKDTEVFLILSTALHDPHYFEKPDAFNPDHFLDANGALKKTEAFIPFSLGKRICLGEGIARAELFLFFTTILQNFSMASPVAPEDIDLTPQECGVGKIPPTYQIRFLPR
human CYP2A6, CYP2A6 (gene 1548), sequence (P11509 whole entry, looked up): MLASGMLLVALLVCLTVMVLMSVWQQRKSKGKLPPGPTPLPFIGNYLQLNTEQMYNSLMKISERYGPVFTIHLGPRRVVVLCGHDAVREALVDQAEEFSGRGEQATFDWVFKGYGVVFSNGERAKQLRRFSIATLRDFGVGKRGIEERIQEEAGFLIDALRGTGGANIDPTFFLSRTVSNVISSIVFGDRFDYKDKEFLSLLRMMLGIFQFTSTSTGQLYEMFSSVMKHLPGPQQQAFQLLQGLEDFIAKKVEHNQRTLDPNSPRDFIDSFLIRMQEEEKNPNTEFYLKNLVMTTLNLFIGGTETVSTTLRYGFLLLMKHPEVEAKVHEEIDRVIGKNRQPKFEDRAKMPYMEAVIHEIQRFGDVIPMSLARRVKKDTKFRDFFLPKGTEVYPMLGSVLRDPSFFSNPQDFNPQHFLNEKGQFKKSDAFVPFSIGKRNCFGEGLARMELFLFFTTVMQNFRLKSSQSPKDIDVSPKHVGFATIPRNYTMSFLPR

As for `N#CC(Br)(Br)C(N)=O`, the outcome in assay [1], in [2], in assay [3], in assay [4], in assay [5] and in assay [6] was inactive. The result in assay [7], in [8], in assay [9], in [10], in [11] and in assay [12] was inactive. The result in [13], in assay [14], in [15] and in assay [16] was inactive.
By AC50 is commonly meant the concentration at which the activity in the assay is half-maximal. Turning to `Nc1ccc([N+](=O)[O-])cc1`, the outcome in [1], in assay [2], in assay [3], in [4], in [5] and in assay [6] was inactive. In addition, the outcome in assay [7], in [8], in [9], in [10], in [11] and in assay [12] was inactive. The outcome in [13], in assay [14] and in assay [15] was inactive. In assay [17], the concentration at half-maximal activity (AC50) was 8.46 µM (active).
As to `Cc1cc(N=Nc2ccccc2C)ccc1N`, the AC50 is 3.97 µM (active) in assay [1]; 20 µM (active) in assay [5]; 32.4 µM (active) in assay [6]; 30.7 µM (active) in [7]; 20 µM (active) in assay [9]; 4.75 µM (active) in [10]. The concentration at half-maximal activity (AC50) in assay [13] was 29.2 µM (active); in [14], 29.2 µM (active); in assay [15] it was 9.88 µM (active); in assay [18] it was 5.4 µM (active); in assay [19], 1.71 µM (active); in assay [16], 0.858 µM (active). Moreover, the outcome in [2], in assay [3], in [4], in [8], in [11] and in assay [12] was inactive. Besides, the outcome in assay [17] was inactive.
Regarding `Nc1ccc(Cl)cc1N`, the concentration at half-maximal activity (AC50) is 10 µM (active) in [1]; 2.96 µM (active) in assay [2]; 3.62 µM (active) in assay [5]; 6.44 µM (active) in [6]; 3.65 µM (active) in assay [8]; 3.7 µM (active) in assay [9]. Moreover, the AC50 is 8.35 µM (active) in assay [10] and 7.31 µM (active) in assay [16]. The outcome in [3], in [4], in assay [7], in [11], in assay [12] and in [13] was inactive. Also, the outcome in assay [14] and in [15] was inactive.
In the case of `Nc1ccc(Oc2ccc(N)cc2)cc1`, the values for the AC50 in assay [1] and in [19] were 12.7 µM (active) and 2.57 µM (active), respectively. For the same compound, the result in [2], in assay [3], in assay [4], in [5], in assay [6] and in assay [7] was inactive. The result in assay [8], in assay [9], in assay [10], in assay [11], in assay [12] and in assay [13] was inactive. For the same compound, the result in assay [14], in assay [15] and in assay [18] was inactive.
